Measured values reported in the supplement of paper PMC10127200.
Where “and” joins values, the source holds several entries; their conditions need not be identical. Identical values can stand only once. Counter-ions that a name gives are not always drawn.

Assays:
Test in all cases: Euclidean distance of Cell Painting phenotypic profile (signed KS, 77 features) to DMSO centroid (dimensionless distance); 5 or 10 uM (library dependent); higher = stronger phenotypic change vs DMSO (phenoactivity)
Conditions in all cases: 48 h
786-O = test system: 786-O
Method in brief: (§1)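 At 10 or 5 uM, as set by the library, and 0.1% DMSO final, compounds were applied for 48 h to five cancer lines and one healthy fibroblast line. Stained cells were imaged confocally at 20X in 9 fields per well, and Harmony extracted 77 features scored as signed Kolmogorov-Smirnov statistics against vehicle wells on the same plate. Profiles underwent plate-position correction, correlation weighting and replicate averaging at the top dose. Phenoactivity is the Euclidean distance from each such profile to the median vehicle profile.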

A549 = test system: A549
Method in brief: as §1

DU145 = test system: DU145
Method in brief: as §1

FB = test system: FB
Method in brief: as §1

HEPG2 = test system: HEPG2
Method in brief: as §1

OVCAR4 = test system: OVCAR4
Method in brief: as §1

| SMILES | Euclidean distance (786-O) | Euclidean distance (A549) | Euclidean distance (DU145) | Euclidean distance (FB) | Euclidean distance (HEPG2) | Euclidean distance (OVCAR4) |
| --- | --- | --- | --- | --- | --- | --- |
| FC(F)(F)C(Cl)Br (centres undefined) [Halothane] | 0.835 | 0.628 | 0.788 | 1 | 0.854 | 1.59 |
| C[N+](C)(C)CCOC(=O)CCC(=O)OCC[N+](C)(C)C [Succinylcholine Chloride Dihydrate] | 1.36 | 2.04 | 1.93 | 1.82 | 1.34 | 1.91 |
| O=C1C(N(CO)C(=O)NCO)N(CO)C(=O)N1CO (centres undefined) [Diazolidinyl urea] | 0.723 | 0.505 | 1.01 | 0.783 | 0.465 | 0.927 |
| C[N+](C)(C)CCO.[Cl-] [Choline Chloride] | 0.795 | 0.549 | 0.73 | 0.801 | 0.682 | 1.46 |
| Cc1ccc(C(C)C)c(O)c1 [Thymol] | 0.798 | 1.8 | 1.2 | 0.901 | 0.572 | 1.46 |
| Cc1cccc(CC(=O)N2CCc3c2ccc(-c2cn(C)c4ncnc(N)c24)c3F)n1 | 1.25 | 2.13 | 1.84 | 1.96 | 1.24 | 1.35 |
| c1ccc([C@H]2CN3CCSC3=N2)cc1 [Levamisole hydrochloride] | 0.976 | 0.704 | 1.37 | 0.953 | 0.417 | 1.23 |
| CCC[C@@H]1C[C@@H](C(=O)N[C@@H]([C@H]2O[C@H](SC)[C@H](O)[C@@H](O)[C@H]2O)[C@@H](C)O)N(C)C1 [Lincomycin HCl] | 1.49 | 0.984 | 0.817 | 1.01 | 0.457 | 1.31 |
| C[C@@H](O)[C@H]1C(=O)N2C(C(=O)O)=C(S[C@@H]3CN[C@H](C(=O)N(C)C)C3)[C@H](C)[C@H]12 [Meropenem] | 1.75 | 1.63 | 0.873 | 1.2 | 1.05 | 1.15 |
| COc1cnc(-n2cnc(C)n2)c2[nH]cc(C(=O)C(=O)N3CCN(C(=O)c4ccccc4)CC3)c12 | 1.35 | 0.841 | 0.792 | 0.569 | 1.32 | 0.969 |
| CNC(=O)c1cc(Oc2ccc3nc(N[C@@H]4CCCC[C@H]4O)sc3c2)ccn1 | 0.859 | 1.04 | 1.3 | 1.9 | 0.898 | 1.22 |
| COc1cc(Nc2ncc3c(n2)-c2ccc(Cl)cc2C(c2c(F)cccc2OC)=NC3)ccc1C(=O)O [Alisertib (MLN8237)] | 2.85 | 3.22 | 2.99 | 3.08 | 2.23 | 2.8 |
| Cc1cc(NS(=O)(=O)c2ccc(N)cc2)no1 [Sulfamethoxazole] | 1.58 | 0.797 | 0.847 | 1.02 | 0.562 | 0.86 |
| CC(C)(C(=O)c1cccnc1)c1cccnc1 [Metyrapone] | 1.56 | 1.55 | 0.902 | 1.36 | 0.932 | 1.85 |
| CNC(=O)c1ccccc1Sc1ccc2c(/C=C/c3ccccn3)n[nH]c2c1 [Axitinib] | 3.11 | 3.76 | 3.18 | 3.27 | 2.51 | 3.92 |
| COc1ccc(C(=O)c2ccccc2)c(O)c1 [Oxybenzone] | 1.07 | 0.943 | 0.824 | 1.34 | 0.753 | 1.32 |
| O=c1oc2cc(O)ccc2s1 [Tioxolone] | 1.49 | 0.671 | 0.857 | 0.922 | 2.64 | 1.29 |
| CNS(=O)(=O)Cc1ccc2[nH]cc(CCN(C)C)c2c1 [Sumatriptan Succinate] | 1.54 | 1.49 | 0.753 | 1.35 | 0.966 | 1.66 |
| CN(C)CCCOc1nn(Cc2ccccc2)c2ccccc12 [Benzydamine HCl] | 1.26 | 0.962 | 1.75 | 1.24 | 0.87 | 1.33 |
| CC(=O)c1c(C)c2cnc(Nc3ccc(N4CCNCC4)cn3)nc2n(C2CCCC2)c1=O | 5.92 and 5.88 | 3.42 and 3.04 | 5.03 and 4.42 | 6.3 and 5.78 | 5.39 and 4.73 | 5.52 and 5.47 |
| COc1ccc2cc(CCC(C)=O)ccc2c1 [Nabumetone] | 0.791 | 1.11 | 0.872 | 0.947 | 0.532 | 1.55 |
| CC[C@@H]([C@H](C)O)n1ncn(-c2ccc(N3CCN(c4ccc(OC[C@@H]5CO[C@@](Cn6cncn6)(c6ccc(F)cc6F)C5)cc4)CC3)cc2)c1=O [Posaconazole] | 3.81 | 2.06 | 2.09 | 2.3 | 1.43 | 1.21 |
| OCc1cc(C(O)CNCCCCCCOCCCCc2ccccc2)ccc1O (centres undefined) [Salmeterol Xinafoate] | 1.27 | 1.68 | 1.58 | 2.11 | 2.19 | 1.28 |
| CN[C@@H]1[C@H](O)[C@H](NC)[C@H]2O[C@@]3(O)C(=O)C[C@@H](C)O[C@H]3O[C@@H]2[C@H]1O [Spectinomycin 2HCl] | 1.1 | 0.735 | 0.979 | 1.48 | 0.555 | 0.972 |
